Drawing on PubChem BioAssay (NCI), this text covers growth inhibition for nine compounds.

Compounds without any hit were thinned out: in the full panel of roughly 79,000, 15% have a hit. A number with no mark means an inactive call. Calls of active or inactive are those of the source. Cut-off read from the data, not from the text of the source: active = growth inhibition above about 70%; inactive = the rest.

Assay [1] can be described thus: NCI Yeast Anticancer Drug Screen. Data for the rad50 strain (AID 155).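 Note: 0% = growth of vehicle-only cultures of the same strain.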 Conditions: S. cerevisiae rad50 strain growth inhibition, hits give high values. The gist of the method:
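Relative growth inhibition (compound vs vehicle) was measured in yeast with a defined repair-gene alteration.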

A short description of assay [2]: NCI Yeast Anticancer Drug Screen. Data for the mec2-1 strain (AID 157). To be noted: S. cerevisiae mec2-1 strain, hits give high values. Put shortly: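 Each compound was tested on mec2-1 yeast, a strain altered in DNA damage repair or cell cycle control. Growth inhibition is reported relative to vehicle.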
A short description of assay [3]: NCI Yeast Anticancer Drug Screen. Data for the sgs1 mgt1 strain (AID 161).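 Note: 0% = growth of cultures given vehicle only.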 Conditions: S. cerevisiae sgs1 mgt1 strain, hits give high values. The gist of the method:
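Inhibition of yeast growth, normalised to vehicle-treated controls, is reported for a strain bearing genetic alterations in DNA damage repair.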

Assay [4] is described as follows: NCI Yeast Anticancer Drug Screen. Data for the cln2 rad14 strain (AID 165).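 Note: 0% = growth equal to vehicle treated cultures.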 Conditions: S. cerevisiae cln2 rad14 strain, hits give high values. The gist of the method:
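Test compounds were added to cln2 rad14 yeast cultures; inhibition of growth was then determined by comparison with vehicle treatment.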

Assay [5] can be described thus: NCI Yeast Anticancer Drug Screen. Data for the bub3 strain (AID 167). To be noted: S. cerevisiae bub3 mutant strain, hits give high values. Put shortly:
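Screening used yeast with an engineered genetic alteration affecting cell cycle control. Compound-exposed cultures were compared with vehicle cultures, and reduced growth was taken as inhibition.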

Assay [6] is described as follows: NCI Yeast Anticancer Drug Screen. Data for the mlh1 rad18 strain (AID 175). Conditions: S. cerevisiae mlh1 rad18 strain growth inhibition, hits give high values. Put shortly: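 Inhibition values reflect reduced growth of mutant yeast versus vehicle-treated controls following compound exposure; the mutations affect DNA damage repair.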
Setting [7] is: at 5.0 µM (retest, dose inferred, filed as 0.5).
The mark [8] stands for this setting: at 50.0 µM (retest, dose inferred, filed as 5.0).

Regarding `c1ccc(N=Nc2ccc3ccccc3c2)cc1`, the growth inhibition in assay [1] (setting [7]) was 5%; in assay [1] (setting [8]), 9%; in assay [1] (at 50.0 µM), 16.1%; in assay [2] (setting [7]), 16%; in assay [2] (setting [8]), 10%; in assay [2] (at 50.0 µM) it was 11.8%. The growth inhibition is 6% in assay [3] (setting [7]); 6% in assay [3] (setting [8]); 3.65% in assay [3] (at 50.0 µM); 1% in assay [4] (setting [7]); 4% in assay [4] (setting [8]); -5.6% in assay [4] (at 50.0 µM). Besides, the growth inhibition in assay [5] (setting [7]) is 3%; in assay [5] (setting [8]), 17%; in assay [5] (at 50.0 µM), 83% (active); in assay [6] (setting [7]) it was 8%; in assay [6] (setting [8]), 10%; in assay [6] (at 50.0 µM) it was 21.8%.

For `CCN(CC)C(=O)C(C)OC(C)=O` (configuration not stated), the growth inhibition in assay [1] (setting [7]) was -1%; in assay [1] (setting [8]), 0%; in assay [1] (at 50.0 µM), -21.4%; in assay [2] (setting [7]), 2%; in assay [2] (setting [8]), 1%; in assay [2] (at 50.0 µM), 17.6%. The growth inhibition is 2% in assay [3] (setting [7]); -1% in assay [3] (setting [8]); -11.8% in assay [3] (at 50.0 µM); -2% in assay [4] (setting [7]); -3% in assay [4] (setting [8]); -16% in assay [4] (at 50.0 µM). For the same compound, the growth inhibition in assay [5] (setting [7]) is 2%; in assay [5] (setting [8]) it was -5%; in assay [5] (at 50.0 µM), 8.7%; in assay [6] (setting [7]) it was 1%; in assay [6] (setting [8]) it was 3%; in assay [6] (at 50.0 µM) it was 27.1%.

With `S=c1[nH]nc(Nc2ccccc2Cl)s1`, the growth inhibition in assay [1] (setting [7]) is 17%; in assay [1] (setting [8]), 3%; in assay [1] (at 50.0 µM), 57.5%; in assay [2] (setting [7]) it was -21%; in assay [2] (setting [8]) it was -8%; in assay [2] (at 50.0 µM), 32.4%. In addition, the growth inhibition in assay [3] (setting [7]) was -4%; in assay [3] (setting [8]), 15%; in assay [3] (at 50.0 µM), 79.8% (active); in assay [4] (setting [7]), 23%; in assay [4] (setting [8]), 22%; in assay [4] (at 50.0 µM) it was 43.2%. In addition, the growth inhibition in assay [5] (setting [7]) was 1%; in assay [5] (setting [8]) it was 19%; in assay [5] (at 50.0 µM) it was 57%; in assay [6] (setting [7]), -7%; in assay [6] (setting [8]), -8%; in assay [6] (at 50.0 µM), 47.9%.

Consider `CCCCCCCCCCCC(=O)OCCOC(=O)CCCCCCCCCCC`, for which the growth inhibition in assay [1] (setting [7]) was -8%; in assay [1] (setting [8]) it was -5%; in assay [1] (at 50.0 µM), -5.95%; in assay [2] (setting [7]), -1%; in assay [2] (setting [8]) it was -12%; in assay [2] (at 50.0 µM), -11.3%. Also, the growth inhibition in assay [3] (setting [7]) is -22%; in assay [3] (setting [8]), -7%; in assay [3] (at 50.0 µM), -20.6%; in assay [4] (setting [7]), 1%; in assay [4] (setting [8]), -5%; in assay [4] (at 50.0 µM), -4%. For the same compound, the growth inhibition in assay [5] (setting [7]) was 2%; in assay [5] (setting [8]), -12%; in assay [5] (at 50.0 µM), -3.35%; in assay [6] (setting [7]), 3%; in assay [6] (setting [8]), -6%; in assay [6] (at 50.0 µM), 7.4%.

Take `Cc1c(N)ccc(O)c1C`: the growth inhibition is 1% in assay [1] (setting [7]); 46% in assay [1] (setting [8]); 87.7% (active) in assay [1] (at 50.0 µM); -1% in assay [2] (setting [7]); 30% in assay [2] (setting [8]); 90.9% (active) in assay [2] (at 50.0 µM). The growth inhibition is -2% in assay [3] (setting [7]); 37% in assay [3] (setting [8]); 43.2% in assay [3] (at 50.0 µM); -3% in assay [4] (setting [7]); 17% in assay [4] (setting [8]); 86.3% (active) in assay [4] (at 50.0 µM). For the same compound, the growth inhibition is 1% in assay [5] (setting [7]); 41% in assay [5] (setting [8]); 96.8% (active) in assay [5] (at 50.0 µM); 1% in assay [6] (setting [7]); 35% in assay [6] (setting [8]); 96.6% (active) in assay [6] (at 50.0 µM).

Turning to `CCOC1=Cc2c(oc3c(C(C)(C)C)cc(OCC)cc23)OC(C(C)(C)C)=C1`, the growth inhibition is 22% in assay [1] (setting [7]); 95% (active) in assay [1] (setting [8]); 71.2% (active) in assay [1] (at 50.0 µM); 22% in assay [2] (setting [7]); 98% (active) in assay [2] (setting [8]); 85.3% (active) in assay [2] (at 50.0 µM). Besides, the growth inhibition in assay [3] (setting [7]) is 28%; in assay [3] (setting [8]), 97% (active); in assay [3] (at 50.0 µM) it was 73.4% (active); in assay [4] (setting [7]) it was 13%; in assay [4] (setting [8]), 96% (active); in assay [4] (at 50.0 µM), 75.7% (active). The growth inhibition in assay [5] (setting [7]) is 32%; in assay [5] (setting [8]), 98% (active); in assay [5] (at 50.0 µM) it was 78.7% (active); in assay [6] (setting [7]), 44%; in assay [6] (setting [8]) it was 94% (active); in assay [6] (at 50.0 µM), 19.6%.

As to `C/C=C\C(/C=C/C)(C(=O)OCCN(C)C)C(/C=C\C)(/C=C/C)C(=O)OCCN(C)C` (configuration not stated), the growth inhibition was 5% in assay [1] (setting [7]); 97% (active) in assay [1] (setting [8]); 98% (active) in assay [1] (at 50.0 µM); 2% in assay [2] (setting [7]); 97% (active) in assay [2] (setting [8]); 96.8% (active) in assay [2] (at 50.0 µM). Moreover, the growth inhibition in assay [3] (setting [7]) is 5%; in assay [3] (setting [8]), 96% (active); in assay [3] (at 50.0 µM), 95.8% (active); in assay [4] (setting [7]), 2%; in assay [4] (setting [8]), 97% (active); in assay [4] (at 50.0 µM), 96.5% (active). Also, the growth inhibition was 2% in assay [5] (setting [7]); 95% (active) in assay [5] (setting [8]); 95.4% (active) in assay [5] (at 50.0 µM); 3% in assay [6] (setting [7]); 97% (active) in assay [6] (setting [8]); 97% (active) in assay [6] (at 50.0 µM).

Take `O=C(N/C(=C\c1ccccc1)C(=O)N1CCN(c2ccccc2)CC1)c1ccccc1`: the growth inhibition is -9% in assay [1] (setting [7]); 6% in assay [1] (setting [8]); 90.2% (active) in assay [1] (at 50.0 µM); -4% in assay [2] (setting [7]); -2% in assay [2] (setting [8]); 93.2% (active) in assay [2] (at 50.0 µM). The growth inhibition was -7% in assay [3] (setting [7]); 7% in assay [3] (setting [8]); 95.3% (active) in assay [3] (at 50.0 µM); -12% in assay [4] (setting [7]); 0% in assay [4] (setting [8]); 87.8% (active) in assay [4] (at 50.0 µM). Also, the growth inhibition in assay [5] (setting [7]) is -4%; in assay [5] (setting [8]) it was 10%; in assay [5] (at 50.0 µM), 88.3% (active); in assay [6] (setting [7]), 0%; in assay [6] (setting [8]), 6%; in assay [6] (at 50.0 µM) it was 91.7% (active).

Take `CCCCCCCCCCCC(=O)OC/C=C/COC(=O)c1ccccc1`: the growth inhibition in assay [1] (setting [7]) is 2%; in assay [1] (setting [8]) it was 23%; in assay [1] (at 50.0 µM), 36%; in assay [2] (setting [7]) it was -3%; in assay [2] (setting [8]), 31%; in assay [2] (at 50.0 µM), -5.05%. In addition, the growth inhibition is 1% in assay [3] (setting [7]); 69% in assay [3] (setting [8]); 38.5% in assay [3] (at 50.0 µM); 0% in assay [4] (setting [7]); 20% in assay [4] (setting [8]); 69.3% in assay [4] (at 50.0 µM). The growth inhibition in assay [5] (setting [7]) is -5%; in assay [5] (setting [8]) it was 46%; in assay [5] (at 50.0 µM), 44%; in assay [6] (setting [7]), -7%; in assay [6] (setting [8]), 46%; in assay [6] (at 50.0 µM), 5.35%.
